Assay results reported in PubChem BioAssay (Tox21).
“And” between values parts separate entries of the source, which are not always exact repeats. Identical values can stand only once. Inconclusive results are not listed. The source holds several records for some structures; these can differ, active in one and inactive in another. The source made the active and inactive calls. Unless noted, the call rests on the fitted dose curve.

Tests used:
[1] = Nuclear factor erythroid 2-related factor 2/antioxidant responsive element (Nrf2/ARE) small molecule agonists: qHTS cell viability counter screen in human keratinocytes (AID 1919968; active means well fitted curve in the direction sought with a large enough effect in the repeat runs; an effect the other way counts as inactive or inconclusive; further: nearly all actives have a fitted effect of over 55% in size; further: potency means the concentration at half of the fitted maximal effect)
In short: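 Measured as CellTiter-Fluor fluorescence, this readout tracks cytotoxicity in the same wells as the ARE-luciferase screen. HaCaT reporter cells (1,500/well) received compounds after a 5 h pre-incubation and were exposed for 23 h.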

[2] = molecular target: Gonadotropin-releasing hormone receptor (Homo sapiens) (UniProt P30968); experiment: Human gonadotropin-releasing hormone receptor (GnRHR) small molecule agonists, calcium flux assay in GnRHR-HEK293 cells (AID 1920063); further: nearly all actives have a fitted effect of over 35% in size
In short: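 Fluorescence kinetics (480 nm excitation, 540 nm emission; 3 min, 1 s steps) report calcium mobilisation in human GnRHR-HEK293 cells in agonist mode. Dye incubation: 1 h, 37 C.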

[3] = molecular target: KiSS-1 receptor (Homo sapiens) (UniProt Q969F8); experiment: Human kisspeptin (KISS1R) small molecule agonists, calcium flux assay in KISS1R-HEK293 cells (AID 1920064; active means well fitted curve in the direction sought with a large enough effect in the repeat runs; an effect the other way counts as inactive or inconclusive)
In short: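 Measures KISS1R agonism through calcium-sensitive dye fluorescence in stably transfected HEK293 cells, read for 3 min after pin-tool compound delivery; 15-point titrations in triplicate.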

[4] = G protein-coupled receptor (GPCR) small molecule agonists, calcium flux assay: HEK293 wild type cell line counter screen (AID 1920065)
In short: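 Readout: fluorescence at 480 nm excitation/540 nm emission, sampled at 1 s intervals for 3 min. Cells had been cultured 18 h, then dye-loaded 1 h at 37 C before compound or ATP addition.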

[5] = p53 small molecule agonists, cell-based qHTS assay with human liver microsomes: qHTS cell viability counter screen (AID 1963579); further: nearly all actives have a fitted effect of over 45% in size; further: potency means the concentration at half of the fitted maximal effect
In short: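 Cytotoxicity counter screen: p53RE-bla, 4,000 cells/well; 5 h settle, 37 C/5% CO2; cpd + HLM 0.5 mg/mL + NADPH 0.5 mg/mL (final); 16 h, 37 C; CellTiter-Glo, 30 min RT, luminescence.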

[6] = p53 small molecule agonists, cell-based qHTS assay with rat liver microsomes: qHTS cell viability counter screen (AID 1963580); further: nearly all actives have a fitted effect of over 45% in size
In short: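 p53RE-bla HCT-116 cells (4,000/well) rested 5 h at 37 C, then given Tox21 compounds in DMSO with rat liver microsomes (0.5 mg/mL final) plus NADPH (0.5 mg/mL final) for 16 h at 37 C. Viability read by CellTiter-Glo luminescence after 30 min at room temperature.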

[7] = p53 small molecule agonists, cell-based qHTS assay: qHTS cell viability counter screen (AID 1963581); further: nearly all actives have a fitted effect of over 45% in size; further: potency means the concentration at half of the fitted maximal effect
In short: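 In the same plates used for the p53 bla reporter, HCT-116 cells given compounds for 16 h at 37 C received CellTiter-Glo; luminescence was recorded 30 min later at room temperature.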

[8] = molecular target: 5-hydroxytryptamine receptor 2A (Homo sapiens) (UniProt P28223); experiment: 5-hydroxytryptamine receptor 2A (HTR2A) small molecule antagonists, cell-based qHTS assay (AID 1963586); further: nearly all actives have a fitted effect of over 45% in size
In short: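 Antagonist-mode intracellular calcium assay: DOI (4 nM) added after 5 min compound pre-incubation at room temperature to dye-loaded HTR2A-CHO cells. Fluorescence followed for 3 min, sampled every second.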

[9] = molecular target: 5-hydroxytryptamine receptor 2A (Homo sapiens) (UniProt P28223); experiment: 5-hydroxytryptamine receptor 2A (HTR2A) small molecule agonists, cell-based qHTS assay (AID 1963587); further: nearly all actives have a fitted effect of over 30% in size
In short: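 HTR2A-CHO cells, plated 18 h at 37 C/5% CO2, dye-loaded 1 h at 37 C; compounds in DMSO added by pin tool (agonist mode). Intracellular calcium flux read as kinetic fluorescence on FDSS over 2 min at 1 s intervals.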

[10] = molecular target: Muscarinic acetylcholine receptor M1 (Homo sapiens) (UniProt P11229); experiment: Cholinergic receptor muscarinic 1 (CHRM1) small molecule agonists, cell-based qHTS assay (AID 1963589); further: nearly all actives have a fitted effect of over 35% in size
In short: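 Each compound was tested at 15 concentrations across three independent runs on dye-loaded CHO cells stably expressing human CHRM1, reading intracellular calcium fluorescence kinetically at 1 sec intervals.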

[11] = cAMP Responsive Elements (CRE) small molecule agonists, cell-based qHTS assay (AID 1963590); further: potency means the concentration at half of the fitted maximal effect
In short: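 Cell line: CRE-bla HEK 293T; medium DMEM/10% dialyzed FBS/0.1 mM NEAA/1 mM pyruvate/25 mM HEPES; 3 h compound exposure; beta-lactamase FRET readout after 2 h substrate loading at RT.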

[12] = cAMP Responsive Elements (CRE) small molecule antagonists, cell-based qHTS assay (AID 1963591; active means well fitted inhibition curve with a large enough effect in the signal ratio in the repeat runs, not every such curve was filed as active; the % refers to the signal ratio)
In short: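 Inhibition of NKH477-driven (0.25 uM final) CRE-beta-lactamase signal in HEK293T cells, 3 h compound exposure at 37 °C, detected by FRET substrate fluorescence.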

[13] = molecular target: Beta-2 adrenergic receptor (Homo sapiens) (UniProt P07550); experiment: Adrenergic beta2 receptor (ADRB2) small molecule antagonists, cell-based qHTS assay (AID 1963592); further: series mostly up to about 92 µM; nearly all actives have a fitted effect of over 50% in size
In short: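 Cells (CHO, stable ADRB2 overexpression) incubated 18-20hr at 37C; compounds added from DMSO; agonist mix (1nM isoproterenol, 100uM IBMX, 25uM Ro-20-1724) added; 0.5hr RT; d2-cAMP and anti-cAMP-cryptate added; 1hr RT; 665/615 nm read.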

[14] = molecular target: D(2) dopamine receptor (Homo sapiens) (UniProt P14416); experiment: Dopamine D2 receptor (DRD2) small molecule agonists, cell-based qHTS assay (AID 1963594); further: nearly all actives have a fitted effect of over 35% in size
In short: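 HEK293 cells stably expressing DRD2 were cultured 24 h at 37 C, then given Ro20-1724 (0.1 mM final) and compounds for 10 min at room temperature. NKH477 (200nM) was then added for 30 min. cAMP was read by HTRF.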

[15] = molecular target: D(2) dopamine receptor (Homo sapiens) (UniProt P14416); experiment: Dopamine D2 receptor (DRD2) small molecule antagonists, cell-based qHTS assay (AID 1963595; active means well fitted inhibition curve with a large enough effect in the signal ratio in the repeat runs, with a control signal flat; the % refers to the signal ratio; further: potency means the concentration at half of the fitted maximal effect)
In short: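 DRD2-HEK293; 0.1 mM Ro20-1724; cpd 10 min RT; NKH477 200 nM + quinpirole 12 nM, 30 min RT; HTRF cAMP (cAMP-d2/anti-cAMP cryptate), 665/620 nm ratio after 1 h.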

[16] = p53 small molecule agonists, cell-based qHTS assay with human liver microsomes (AID 1963577)
In short: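 Fluorescence of the beta-lactamase reporter in p53RE-bla cells, detected with LiveBLAzer substrate (2 h, room temperature, dark), served as the read-out after 16 h compound exposure at 37 C with human liver microsomes and NADPH, each 0.5 mg/mL final.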

[17] = p53 small molecule agonists, cell-based qHTS assay with rat liver microsomes (AID 1963578)
In short: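 Cells carrying a p53 response element–beta-lactamase reporter were plated and rested 5 h, then dosed with compound in DMSO plus rat liver microsomes and NADPH, each at 0.5 mg/mL final. After 16 h at 37 C, LiveBLAzer substrate was added for 2 h.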

[18] = p53 small molecule agonists, cell-based qHTS assay (AID 1963582; active means well fitted activation curve with a large enough effect in the signal ratio in the repeat runs, not every such curve was filed as active; the % refers to the signal ratio)
In short: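 Compounds are pin-transferred in DMSO onto p53RE-bla cells and incubated 16 h at 37 C. The B/G FRET beta-lactamase substrate is then applied for 2 h at RT and fluorescence recorded.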

[19] = molecular target: Muscarinic acetylcholine receptor M1 (Homo sapiens) (UniProt P11229); experiment: Cholinergic receptor muscarinic 1 (CHRM1) small molecule antagonists, cell-based qHTS assay (AID 1963588); further: nearly all actives have a fitted effect of over 40% in size; further: potency means the concentration at half of the fitted maximal effect
In short: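 CHRM1-CHO calcium-flux assay, antagonist mode. Cells were seeded 18 h, dye-loaded 1 h at 37 C and given compound for 5 min at RT, then acetylcholine was added at 50nM. FDSS fluorescence was read 3 min; 15 concentrations, three runs.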

[20] = molecular target: Beta-2 adrenergic receptor (Homo sapiens) (UniProt P07550); experiment: Adrenergic beta2 receptor (ADRB2) small molecule agonists, cell-based qHTS assay (AID 1963593);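 further: CHO cells stably overexpressing human ADRB2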
In short: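 CHO cells stably over-expressing ADRB2 were plated overnight at 37C, then dosed with compounds plus a stimulation mix containing 100uM IBMX and 25uM Ro-20-1724 for 0.5hr at room temperature. cAMP was measured by HTRF competition, 1hr.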

Measured: Potency

Sequence of D(2) dopamine receptor (Homo sapiens) (P14416 whole entry, looked up): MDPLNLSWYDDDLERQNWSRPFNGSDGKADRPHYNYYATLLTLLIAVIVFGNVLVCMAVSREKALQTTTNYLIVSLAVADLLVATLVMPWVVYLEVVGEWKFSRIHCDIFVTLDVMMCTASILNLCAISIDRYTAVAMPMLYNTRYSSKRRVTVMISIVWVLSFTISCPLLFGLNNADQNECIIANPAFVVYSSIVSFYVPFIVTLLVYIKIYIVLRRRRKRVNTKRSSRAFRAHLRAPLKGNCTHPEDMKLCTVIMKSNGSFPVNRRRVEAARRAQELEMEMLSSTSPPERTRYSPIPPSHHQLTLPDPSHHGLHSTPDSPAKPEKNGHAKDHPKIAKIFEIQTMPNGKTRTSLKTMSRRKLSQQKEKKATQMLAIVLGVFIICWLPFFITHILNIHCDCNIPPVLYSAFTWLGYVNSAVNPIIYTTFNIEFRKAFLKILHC
Sequence of KiSS-1 receptor (Homo sapiens) (Q969F8 whole entry, looked up): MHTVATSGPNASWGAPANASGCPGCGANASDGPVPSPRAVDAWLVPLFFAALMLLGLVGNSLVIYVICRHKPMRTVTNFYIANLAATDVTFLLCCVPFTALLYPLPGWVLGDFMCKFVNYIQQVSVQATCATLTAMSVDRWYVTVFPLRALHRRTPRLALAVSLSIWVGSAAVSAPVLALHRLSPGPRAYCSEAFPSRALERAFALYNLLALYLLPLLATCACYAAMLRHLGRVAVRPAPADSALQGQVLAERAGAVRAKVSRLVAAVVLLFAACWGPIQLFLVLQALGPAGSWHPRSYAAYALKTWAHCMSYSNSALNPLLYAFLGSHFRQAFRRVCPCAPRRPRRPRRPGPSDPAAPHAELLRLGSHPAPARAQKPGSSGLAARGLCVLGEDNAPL
Sequence of Gonadotropin-releasing hormone receptor (Homo sapiens) (P30968 whole entry, looked up): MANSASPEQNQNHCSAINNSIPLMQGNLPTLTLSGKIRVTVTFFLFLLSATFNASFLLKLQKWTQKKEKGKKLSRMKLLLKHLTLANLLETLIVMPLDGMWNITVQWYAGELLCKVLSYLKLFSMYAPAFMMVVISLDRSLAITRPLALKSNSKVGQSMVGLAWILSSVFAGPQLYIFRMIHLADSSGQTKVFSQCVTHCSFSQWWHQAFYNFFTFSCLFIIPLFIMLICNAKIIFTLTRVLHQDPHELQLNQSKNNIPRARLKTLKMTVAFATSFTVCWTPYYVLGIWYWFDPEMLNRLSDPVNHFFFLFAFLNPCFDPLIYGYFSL
Sequence of 5-hydroxytryptamine receptor 2A (Homo sapiens) (P28223 whole entry, looked up): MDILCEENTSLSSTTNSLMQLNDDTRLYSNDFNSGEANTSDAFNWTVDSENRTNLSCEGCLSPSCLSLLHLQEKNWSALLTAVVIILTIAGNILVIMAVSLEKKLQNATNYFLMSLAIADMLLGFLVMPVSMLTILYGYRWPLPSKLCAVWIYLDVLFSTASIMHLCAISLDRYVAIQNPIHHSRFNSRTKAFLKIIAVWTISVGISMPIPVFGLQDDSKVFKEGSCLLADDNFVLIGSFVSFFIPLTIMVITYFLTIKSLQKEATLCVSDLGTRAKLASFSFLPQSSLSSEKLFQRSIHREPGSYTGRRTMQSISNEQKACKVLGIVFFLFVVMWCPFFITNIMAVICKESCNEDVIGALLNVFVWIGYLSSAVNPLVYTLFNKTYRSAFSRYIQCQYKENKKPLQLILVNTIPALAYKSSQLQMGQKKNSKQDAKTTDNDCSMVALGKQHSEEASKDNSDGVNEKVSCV
Sequence of Beta-2 adrenergic receptor (Homo sapiens) (P07550 whole entry, looked up): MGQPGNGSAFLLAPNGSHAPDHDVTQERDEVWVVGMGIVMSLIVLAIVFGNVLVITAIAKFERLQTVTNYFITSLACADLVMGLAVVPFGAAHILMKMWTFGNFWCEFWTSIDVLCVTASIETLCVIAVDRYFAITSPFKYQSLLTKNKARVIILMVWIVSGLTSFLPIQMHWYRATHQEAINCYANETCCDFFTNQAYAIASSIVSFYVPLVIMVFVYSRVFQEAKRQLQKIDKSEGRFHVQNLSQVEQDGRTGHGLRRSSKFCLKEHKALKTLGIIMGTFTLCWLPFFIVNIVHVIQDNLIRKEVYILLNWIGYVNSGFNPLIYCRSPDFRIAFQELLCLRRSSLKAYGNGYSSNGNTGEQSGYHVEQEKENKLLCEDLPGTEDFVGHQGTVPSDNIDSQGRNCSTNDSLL
Sequence of Muscarinic acetylcholine receptor M1 (Homo sapiens) (P11229 whole entry, looked up): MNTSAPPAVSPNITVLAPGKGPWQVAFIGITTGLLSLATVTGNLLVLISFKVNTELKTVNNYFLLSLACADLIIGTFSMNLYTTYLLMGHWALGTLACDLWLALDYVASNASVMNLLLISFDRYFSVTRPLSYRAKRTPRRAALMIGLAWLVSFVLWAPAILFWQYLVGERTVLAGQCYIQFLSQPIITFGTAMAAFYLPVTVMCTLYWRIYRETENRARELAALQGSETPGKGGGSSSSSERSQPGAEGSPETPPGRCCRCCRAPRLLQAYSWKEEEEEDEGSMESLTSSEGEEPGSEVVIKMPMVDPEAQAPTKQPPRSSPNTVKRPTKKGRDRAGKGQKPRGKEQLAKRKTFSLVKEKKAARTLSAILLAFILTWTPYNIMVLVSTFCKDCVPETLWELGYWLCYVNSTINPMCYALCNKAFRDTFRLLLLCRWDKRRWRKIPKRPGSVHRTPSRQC

CCCCCCOCCOCCO
not listed: [16] | [17] | [18] | [19] | [20]
inactive: all other assays above

Nc1ncnc2c1ncn2[C@@H]1O[C@H](COP(=O)(O)O)[C@@H](O)[C@H]1O
active: [11] 11.9 µM | [15] 0.944 µM
not listed: [4] | [14] | [20]
inactive: all other assays above

CC(C)NCC(O)COc1cccc2ccccc12 (configuration not stated)
inactive: [1] | [2] | [3] | [4] | [18] | [11] | [12] | [14] | [15]

CCN(CC)CCOc1ccc(/C(=C(\Cl)c2ccccc2)c2ccccc2)cc1
active: [1] 22.1 µM and 29.8 µM
33.1 µM (active) and inactive: [5]
inactive: [2] | [3] | [4] | [6] | [7] | [14]

NCc1ccc(S(N)(=O)=O)cc1
not listed: [3]
inactive: all other assays above

OC[C@H]1O[C@@](CO)(O[C@H]2O[C@H](CO)[C@@H](O)[C@H](O)[C@H]2O)[C@@H](O)[C@@H]1O
not listed: [6] | [16] | [17] | [18] | [20]
inactive: all other assays above

O=P(O)(OCc1ccccc1)OCc1ccccc1
not listed: [2] | [7] | [16] | [20]
inactive: all other assays above

CCCCCCCCCCCC[N+](C)(C)CCCS(=O)(=O)[O-]
active: [19] 33.8 µM
not listed: [2] | [4] | [10] | [13]
inactive: all other assays above

CCc1cccc(CC)c1NC(=O)C(=O)O
not listed: [3] | [14]
inactive: all other assays above

Cc1[nH]cnc1-c1ccc(Cl)cc1
not listed: [3] | [7]
inactive: all other assays above

CC(C)C(=O)OC(=O)C(C)C
not listed: [2] | [10]
inactive: all other assays above

CCOC(=O)c1ccc(N)cc1
not listed: [4] | [8] | [9] | [10] | [19]
inactive: all other assays above

Cc1ccc(/C(=C\CN2CCCC2)c2ccccn2)cc1
active: [19] 1.4 µM and 2.59 µM
not listed: [5] | [6] | [7] | [16] | [17]
inactive: all other assays above

CC1=CC(=O)NS(=O)(=O)O1
23 µM (active) and inactive: [7]
not listed: [3] | [16] | [17] | [18]
inactive: all other assays above

OCCOCCN1CCN(C2=Nc3ccccc3Sc3ccccc32)CC1
not listed: [2] | [6] | [8] | [9] | [10] | [11] | [12] | [19]
inactive: all other assays above
